HSF1 inh – HSF1 inhibition; 300,000 compounds, 0.77% hits; AID 2098; activity change, negative = inhibition, % at 7.5 µM (by protocol); NIH3T3-HGL HSE-luciferase, MG132-induced, luminescence 8 h; hits give low values;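 active = more than half of replicate wells show activity change below -50%, luminescence cut by over half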;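 note: luciferase reports HSF-1 transcriptional activity via heat shock element; 0% = median of DMSO wells and -100% = zero luminescence signal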
HSP90 inh – blocks HSP90-mediated luciferase refolding in reticulocyte lysate; Rabbit reticulocyte lysate, luciferase refolding luminescence, 3 h; inhibition, % at 5.6 µM; 290,000 compounds, 0.91% hits; AID 1789;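 active = inhibition above the screen-wide mean plus 3 SD, computed separately per campaign, cut at about 16% in these data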;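 note: 0% = DMSO wells and 100% = 60 µM geldanamycin wells; inhibitors lower the luminescence because luciferase stays unfolded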
Hsp70 act – Hsp70 transcriptional activation, primary screen. HeLa Hsp70 promoter luciferase reporter, luminescence; scaled: vehicle 0, proteasome-inhibitor control 100%. activation, % at 10 µM. 200,000 compounds, 0.04% hits. AID 1203;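 active = activation above the mean across all tested compounds plus 3 SD, cutoff set per campaign, cut at about 5.5% in these data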;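 note: 100% = MG132 at 30 µM as the positive control and 0% = DMSO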
HSF1 activator – increases HSF-1 driven luciferase reporter signal | NIH3T3-HGL HSF-1 luciferase reporter, MG132, 8 h; 100% = twice DMSO control signal | activation, % at 9 µM | 300,000 compounds, 1.7% hits | AID 504408;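 active = mean replicate activation of at least 50% with a set share of replicates each reaching 50%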;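 note: 0% = median of the neutral control wells and 100% = twice that signal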
p-CIP stab down – compounds decreasing mouse p/CIP protein stability; 290,000 compounds, 0.01% hits; Q05BA5; AID 1984; F442A p/CIP-EGFP cells, EGFP fluorescence, 16 h; decrease of EGFP signal, % at 10 µM;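 active = EGFP signal decrease of at least 30% at 10 µM or well 3 SD below plate mean, unless failing retest; inactive = the rest, including hits failing retest or dose response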
Target sequence (Q05BA5 1-1403): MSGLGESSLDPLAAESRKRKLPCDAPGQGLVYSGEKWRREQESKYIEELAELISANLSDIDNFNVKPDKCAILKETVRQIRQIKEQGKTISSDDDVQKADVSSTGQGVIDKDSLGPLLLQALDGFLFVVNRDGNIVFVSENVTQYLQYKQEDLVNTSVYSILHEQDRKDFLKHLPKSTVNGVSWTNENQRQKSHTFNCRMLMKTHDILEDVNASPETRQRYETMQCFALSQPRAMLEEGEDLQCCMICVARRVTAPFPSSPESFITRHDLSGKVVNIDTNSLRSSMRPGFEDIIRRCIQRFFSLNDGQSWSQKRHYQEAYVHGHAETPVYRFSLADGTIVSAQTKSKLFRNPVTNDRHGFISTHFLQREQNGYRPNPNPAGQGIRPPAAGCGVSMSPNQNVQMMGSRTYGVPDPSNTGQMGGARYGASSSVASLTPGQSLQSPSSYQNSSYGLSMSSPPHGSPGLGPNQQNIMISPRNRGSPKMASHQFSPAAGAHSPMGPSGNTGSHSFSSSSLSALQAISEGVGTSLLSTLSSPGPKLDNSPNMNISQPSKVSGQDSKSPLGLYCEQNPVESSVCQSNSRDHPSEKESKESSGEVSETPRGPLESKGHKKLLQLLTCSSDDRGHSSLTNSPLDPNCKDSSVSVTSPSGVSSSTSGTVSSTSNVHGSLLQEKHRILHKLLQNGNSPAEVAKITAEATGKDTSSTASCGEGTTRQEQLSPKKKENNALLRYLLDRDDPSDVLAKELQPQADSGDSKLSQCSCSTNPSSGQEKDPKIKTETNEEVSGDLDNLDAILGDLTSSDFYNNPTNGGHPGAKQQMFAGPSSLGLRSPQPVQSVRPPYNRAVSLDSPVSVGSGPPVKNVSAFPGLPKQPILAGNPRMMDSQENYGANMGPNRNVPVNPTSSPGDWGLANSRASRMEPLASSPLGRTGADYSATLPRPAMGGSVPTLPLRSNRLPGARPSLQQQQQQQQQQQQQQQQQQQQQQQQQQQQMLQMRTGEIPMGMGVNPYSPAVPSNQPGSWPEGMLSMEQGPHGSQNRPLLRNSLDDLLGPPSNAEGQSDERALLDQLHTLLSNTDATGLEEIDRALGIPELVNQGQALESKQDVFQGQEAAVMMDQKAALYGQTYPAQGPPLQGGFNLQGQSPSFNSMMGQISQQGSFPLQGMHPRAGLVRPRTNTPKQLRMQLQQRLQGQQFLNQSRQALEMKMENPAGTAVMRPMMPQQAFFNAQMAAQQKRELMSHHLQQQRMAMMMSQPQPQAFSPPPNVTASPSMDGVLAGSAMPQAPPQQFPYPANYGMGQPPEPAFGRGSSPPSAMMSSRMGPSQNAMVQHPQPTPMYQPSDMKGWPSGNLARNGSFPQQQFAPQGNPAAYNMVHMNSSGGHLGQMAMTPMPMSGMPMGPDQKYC
NALP1 yeast inh – inhibitors of NALP1 inflammasome in yeast; inhibition, % at 10 µM; 280,000 compounds, 0.61% hits; AID 2071; S. cerevisiae NALP1/ASC/caspase-1 growth, X-gal OD620, 72 h; in the data active = inhibition mostly above about 24%, no sharp cut-off; inactive = mostly below about 32%
The depositor's hits bear a star; · = no result shown. Hits are enriched below; roughly 3.8% of the tested compounds scored in any of these assays.

SMILES | HSF1 inh | HSP90 inh | Hsp70 act | HSF1 activator | p-CIP stab down | NALP1 yeast inh
COc1ccc(CN(CC(=O)NCc2ccc(F)cc2)C(=O)CCC(=O)Nc2cc(C)ccn2)cc1 | 3.4 | -2.2 | · | 18.9 | -9.7 | -1.1
COc1ccccc1OCc1cc(C(=O)N(C)CCC2CCCCO2)no1 (configuration not stated) | 20.3 | 2.8 | · | 32.3 | -13.6 | -3.9
O=C(Cc1ccccc1)Nc1ccc(NC(=O)c2ccco2)cc1Cl | -56.3* | 9.1 | · | -62.8 | -14.2 | 8.5
CCOc1ccc(CN2CCN(CC(O)Cn3c4ccccc4c4ccccc43)CC2)cc1 (configuration not stated) | 1.5 | 10.9 | -0.5 | 7.4 | 6.1 | 76.7*
Cc1cc(Br)c2[nH]cc(CCNC(=O)c3ccco3)c2c1 | -69.5* | -6.2 | · | -77.0 | -7.3 | 40.6*
COc1ccc(NC(=O)C/C(C)=N/NC(=O)c2cccs2)c([N+](=O)[O-])c1 | 36.6 | 2.1 | · | 69.7* | -3.7 | 1.0
CCCCn1c(N)c(N(CC(C)C)C(=O)c2cc3c(s2)CCCCC3)c(=O)[nH]c1=O | 1.0 | · | · | 18.4 | · | ·
CCOC(=O)c1c(NC(C)=O)sc2c(O)c(Br)cc(Br)c12 | 28.4 | -6.3 | -0.3 | 52.5* | 2.5 | 23.4
Fc1ccccc1N1CCN(c2cnc3ccccc3n2)CC1 | 35.9 | 6.5 | -0.2 | 62.4* | -11.8 | 19.5
O=C(COC(=O)c1ccc(NS(=O)(=O)c2ccc3c(c2)OCCO3)cc1)NC1CCS(=O)(=O)C1 (configuration not stated) | -9.0 | -0.5 | 0.1 | 8.7 | -22.8 | 17.7
CN1C2CCC1/C(=C\c1ccccc1F)C(=O)/C2=C/c1ccccc1F | 75.0 | 10.5 | 0.4 | 106.0* | 0.7 | 31.4
CCS(=O)(=O)c1ccc(C(=O)Nc2ccccc2OC)c(Cl)c1Cl | -4.6 | -2.8 | 0.0 | -1.3 | -8.8 | 4.1
CCC(C(=O)NC(C)(C)C)N(Cc1ccc(F)cc1)C(=O)c1snc(C(N)=O)c1N (configuration not stated) | -67.1* | 0.5 | · | -77.0 | 2.4 | 20.3
Cc1ccc(-c2nc3c(c(=O)[nH]c(=O)n3Cc3ccccc3)n2C)o1 | · | 1.9 | -0.1 | · | 0.9 | 4.3
CCOC(=O)CSc1nnc(NC(=O)c2cccc([N+](=O)[O-])c2C)s1 | -1.7 | 1.8 | -0.4 | -16.4 | -0.4 | 27.1
Fc1ccc(-c2csc(Nc3ccccn3)n2)cc1 | 18.6 | 4.9 | · | 43.7 | -5.8 | 27.1
C=CCOc1ccccc1CNCCNC(=O)c1nonc1N | 1.3 | 2.6 | -0.2 | 16.3 | -6.1 | 1.6
COc1ccc(C(=O)O/N=C(\N)c2ccccc2Cl)cc1OC | 14.4 | 0.9 | · | 9.1 | -16.5 | 24.6
Cc1ccc(-n2cc3c(=O)n(C)c(=O)n(C)c3c2)cc1C | -15.9 | 1.9 | 0.4 | -17.7 | -5.9 | 22.7
CC1=CCC2C(=O)N(c3ccc(C)c(Br)c3)C(=O)C2C1 (configuration not stated) | -76.2* | -0.4 | -0.2 | -80.6 | -14.8 | 17.8
Cc1ccc2nc3c(c(Nc4ccccc4)c2c1)CCC3 | -6.3 | -2.0 | · | -9.2 | -6.5 | 41.2*
COc1ccc(/C(N)=N/OC(=O)/C=C/c2ccccc2)cc1 | 34.7 | 0.9 | 0.1 | 53.8* | 1.6 | -14.9
CCc1nnc(SC(C)C(=O)Nc2nccs2)n1C (configuration not stated) | -2.6 | -0.9 | · | -0.3 | -1.7 | -0.3
CC(=O)N1CCC2(CC1)C/C(=N\NC(=S)Nc1ccccc1F)c1cc(O)ccc1O2 | -52.4* | 3.8 | -0.2 | -58.3 | -11.8 | -20.6
O=C(Cc1ccc(Br)cc1)N1CCc2ccccc2C1 | 69.4 | -7.8 | · | 98.4* | 8.9 | 24.3
SMILES | HSF1 inh | HSP90 inh | Hsp70 act | HSF1 activator | p-CIP stab down | NALP1 yeast inh
CC1CCCN(C(=O)c2ccc(-c3ccccc3Cl)o2)C1 (configuration not stated) | 31.0 | · | · | 58.2* | · | ·
COc1ccc(CCNC(=O)/C=C\c2ccccc2)cc1OC | -5.6 | 2.0 | -0.2 | 4.0 | -10.6 | 36.5
COc1ccc2c(c1)oc(=O)c1c3ccccc3[nH]c21 | 21.1 | 1.8 | 0.3 | 71.0* | -13.2 | 6.8
COc1cc(SC)ccc1C(=O)Nc1cccc(C)n1 | 22.9 | -0.1 | -0.1 | 34.2 | -11.1 | 12.9
CNC(C)C#Cc1ccc2oc3cccc(OC)c3c(=O)c2c1 (configuration not stated) | 3.3 | 3.8 | · | 27.7 | 2.4 | -2.1
Cc1ccc(-n2nnnc2-c2ccccc2Br)cc1 | -4.0 | · | · | -1.8 | · | ·
COCCNC(=O)c1cc(-c2ccc(-c3ccccc3)cc2)nc2ccccc12 | 35.4 | -2.8 | · | 64.5* | -6.8 | 4.7
Clc1ccccc1-c1nc(-c2ccccc2)n[nH]1 | 24.0 | -0.2 | 0.0 | 53.9* | 0.3 | 11.4
CC(C)c1cc2c(c(O)c1O)[C@@]13CCCC(C)(C)C1CC2OC3=O (some centres not stated) | 53.4 | 2.4 | · | 65.5* | -4.9 | -4.2
COc1ccc(Cl)c2c1[nH]c1nc(SCc3ccccn3)nnc12 | 43.3 | 2.7 | 0.4 | 103.4* | -0.5 | 9.4
CCOc1ccc(OCc2ccc(C(=O)N/N=C(\C)c3ccccn3)cc2)cc1 | 11.5 | 6.1 | 0.8 | 31.3 | -6.0 | 19.3
N#CCCN1CCN(C(=S)c2ccc(-c3ccc(Cl)c(Cl)c3)o2)CC1 | 60.5 | 0.2 | -0.4 | 100.1* | -2.6 | -11.9
COC(=O)c1sc(N)c(C(=O)OC)c1COC(=O)C12CC3CC(CC(O)(C3)C1)C2 | 10.2 | -2.6 | · | 43.4 | 2.1 | 19.4
COc1cc(C(=O)Nc2ccncc2)cc(OC)c1OC | -4.3 | 4.4 | 0.1 | -5.3 | -7.0 | 4.1
CCn1c(C)c(C(=O)O)c2cc(OC)c3ccccc3c21 | -14.3 | 0.5 | · | 1.4 | 1.2 | 23.5
CCCCNC(=O)CSc1nc(Cc2ccccc2)nc2ccccc12 | 36.1 | 0.3 | · | 52.2* | -3.6 | -4.0
COc1ccc(NCc2nnc(SCC(=O)Nc3ccccc3OC)o2)cc1 | -1.1 | 2.6 | -0.3 | 1.5 | -20.4 | 24.1
NC(=O)C1CCN(C(=O)c2ccccc2SCC(=O)NCC2CCCCC2)CC1 | -6.1 | 0.1 | · | 3.6 | 2.2 | 2.2
c1cc2c(cc1C1=NNC(=NC3CC3)SC1)OCCO2 | -3.1 | 76.3* | -0.6 | 7.2 | 3.9 | 8.8
COc1ccc(O)c(C2=Nc3ccccc3N=C(c3cccs3)C2)c1 | -63.0* | -4.9 | -0.5 | -72.2 | -16.0 | -37.0
COc1ccc(CN2C(=O)c3ccc(C(=O)O)cc3C2=O)cc1 | -1.5 | -3.4 | · | 0.7 | -2.1 | 1.8
CCCCC(CC)CNC(=O)CC1Nc2c3ccccc3nc(=S)n2C1=O (configuration not stated) | 5.3 | -4.5 | 0.9 | -2.6 | 7.1 | 4.8
COCCn1c(N)c(N(Cc2ccccc2)C(=O)Cc2c(Cl)cccc2Cl)c(=O)[nH]c1=O | -5.0 | -1.6 | 0.1 | -4.2 | 2.5 | 2.7
Cc1nc2c(Br)c3nc(C(F)(F)F)[nH]c3c(Br)c2[nH]1 | 0.7 | 6.9 | 0.2 | -4.6 | 1.6 | 48.1*

Bioassay records from PubChem BioAssay.
